Assay outcomes deposited in PubChem by National Center for Advancing Translational Sciences (NCATS).
The list is not random: actives were taken first. Their share in the collection is about 5.7%.
KB-3-1 cytotox: kills parental KB-3-1 adenocarcinoma cells; KB-3-1 viability, CellTiter-Glo ATP luminescence, 72 h; Potency, µM (series often up to 46.1 µM), actives largely listed as cytotoxic; 400,000 tested, 1.4% active; note: nearly all actives have a fitted effect of over 60% in size
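Here the drug-naive KB-3-1 line serves as comparator for MDR sub-line selectivity; cells received compound titrations, 72 h at 37 °C, then CellTiter-Glo readout.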
HT1080NT lethal: kills 2HG-producing HT-1080-NT fibrosarcoma cells | AID 686970 | Potency, µM (highest dose often 46.1 µM), without a hit: top-dose activity, negative = less viability, hits mostly cytotoxic | HT-1080-NT fibrosarcoma viability, CellTiter-Glo ATP luminescence, 48 h | 360,000 tested, 1.6% active;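 note: NT is the 2HG producing partner of a matched IDH1 knockdown line; 0% = DMSO-treated cells and -100% = media-only wells without cells; nearly all actives have a fitted effect of over 55% in size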
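Viability of the 2HG-overproducing fibrosarcoma line after 48 hours of compound exposure at 37 degrees C was determined by luminescence with CellTiter-Glo, and concentration-effect curves were then fitted and categorized.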
KB-V1 cytotox: KB-V1 MDR subline cytotoxicity; KB-V1 MDR cells viability, CellTiter-Glo, 72 h; Potency, µM (highest dose often 46.1 µM), hits mostly cytotoxic; 400,000 tested, 3.4% active; AID 1347076; note: nearly all actives have a fitted effect of over 60% in size
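In this primary screen, KB-V1 cells overexpressing P-gp are incubated with library compounds (lowest to highest concentration) for 72 h at 37 degrees C before a luminescent ATP viability read.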
HT1080 IDH1KD tx: kills HT-1080 cells with IDH1 knockdown; HT-1080 IDH1 knockdown viability, ATP luminescence, 48 h; 360,000 tested, 2% active; Potency, µM (highest dose often 46.1 µM), for the others: top-dose activity, negative = toxicity, usual class: cytotoxic; AID 686971;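 note: 0% = DMSO wells and -100% = cell-free medium wells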
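Cytotoxicity counter-line: IDH1KD HT-1080, 48 h, CellTiter-Glo. Curves classed by r2, magnitude and activity.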
Active calls of the source: *; i = inactive; ? = inconclusive; / = not tested or not shown; ! = a repeat was not active. Calls come from the whole dose curve; as a rule, active = well fitted curve in the direction sought with a large enough effect; inconclusive = small, poorly fitted or top-dose-only effect, or another doubt; inactive = no such curve, though single readings can be large; an effect the other way counts as inactive or inconclusive. Unless noted, % is set by controls: 0 for no effect and ±100 for the full control effect; potency is the fitted concentration of half-maximal effect.

SMILES | KB-3-1 cytotox | HT1080NT lethal | KB-V1 cytotox | HT1080 IDH1KD tx
COc1ccc(CCNC(=O)c2ccc3ccccc3n2)cc1OC | ? | -15.8% | i | -10.7%
O=C(NC1CCCCC1)C(c1ccnc2ccccc12)n1c(=O)c(-c2ccccc2)nc2ccccc21 (stereo unspecified) | 18.4µM* | 13µM* | 23.1µM* | 11.6µM*
CC(Oc1ccc(Cl)cc1)C(=O)N1CCN(C(=O)c2ccco2)CC1 (stereo unspecified) | i | -1.3% | 20.6µM* | -3.6%
O=S(=O)(c1ccc(Br)cc1)c1nnn2c1nc(NCc1ccc3c(c1)OCO3)c1sccc12 | i | / | i | /
CCOc1ccccc1-n1nnnc1SC(C)C(=O)OC (stereo unspecified) | i | 2.6% | i | 13.8%
Clc1cccc(-c2nc(-c3ccccn3)no2)c1 | ? | ? | i | ?
CCc1nc2ccc(C(=O)Nc3ccc(OC)c(OC)c3)cn2c1N(CC)Cc1cccc(Br)c1 | ? | ? | ? | 16.4µM*
COc1ccccc1NCC(O)COc1ccc(C(C)(C)C)cc1 (stereo unspecified) | i | 16.4µM* | i | 16.4µM*
Cn1nnnc1Sc1ncnc2scc(-c3ccsc3)c12 | ? | / | i | /
CCSc1cnn(-c2ccccc2)c(=O)c1Cl | i | ? | i | ?
O=C(OCc1ccccc1Cl)c1ccc(-c2nnn(Cc3ccccc3)n2)cc1 | i | / | i | /
Cc1cc2cc(C(c3nnnn3CC3CCCO3)N3CCCc4ccccc43)c(=O)[nH]c2cc1C (stereo unspecified) | ? | ? | 20.6µM* | 11.2µM*
CCc1ccc(/C=N/NC(=O)c2cc(C3CC3)nc3ccc(Br)cc23)s1 | 4.61µM* | 6.51µM* | 4.11µM* | 5.8µM*
COc1ccc(CNC(=O)c2ccc3c(c2)CCN3S(=O)(=O)c2ccc(Cl)cc2)cc1 | i | / | i | /
O=C(CCN1CCC(c2ccccc2)C1)c1ccccc1 (stereo unspecified) | i | 11.9% | i | ?
O=C(Nc1nc2ccccc2[nH]1)c1cc2ccccc2o1 | i | ? | i | 7.31µM*
COc1ccc(NC(=S)NCCC2=CCCCC2)cc1OC | i | 8.9% | i | 8.0%
COc1ccc(NC(=O)CN2CCC(C)CC2)c([N+](=O)[O-])c1 | i | 13.9% | i | 6.5%
Cc1nn(-c2ccccc2)c(N)c1N=Nc1ccc2ccccc2c1 | ? | -9.3% | i | -9.2%
O=C(c1cccs1)N1N=C(c2ccccc2)CC1c1ccc(O)cc1 (stereo unspecified) | i | -9.6% | 13µM* | -6.7%
Cc1cccc(C)c1NC(=O)C(c1ccncc1)n1c(=O)c(-c2cc3ccccc3[nH]2)nc2ccccc21 (stereo unspecified) | ? | 20.6µM* | ? | 18.4µM*
CC1=NN(c2nc3ccccc3[nH]2)C(=O)C1Cc1ccccc1 (stereo unspecified) | ? | 2.06µM* | ? | ?
Cc1cc(C)cc(Cn2ncc(Cl)c(Cl)c2=O)c1 | ? | -26.7% | 23.1µM* | 16.4µM*
COCc1c(C(=O)N2CCc3ccccc32)oc2ccccc12 | i | -15.5% | i | -8.7%
COc1ccc(NC(=O)C(c2ccc(OC)cc2)n2c(=O)c(-c3ccco3)nc3ccccc32)cc1 (stereo unspecified) | i | -13.6% | ? | -21.6%
SMILES | KB-3-1 cytotox | HT1080NT lethal | KB-V1 cytotox | HT1080 IDH1KD tx
COc1cccc(C(=O)NN=C2CCCC2)c1 | i | -3.7% | ? | -11.5%
O=C(c1c[nH]c(C(=O)C(Cl)(Cl)Cl)c1)c1ccc(F)cc1Cl | i | -12.6% | i | 25.9µM*
CCOC(=O)c1[nH]c(C)c(/C(O)=C2\C(=O)C(=O)N(CCCN3CCOCC3)C2c2cccs2)c1C (stereo unspecified) | ? | 9.2µM* | ? | 20.6µM*
CCOc1ccc(C(C(=O)NC2CCCC2)N(Cc2ccccc2)C(=O)c2nsc(Cl)c2Cl)cc1 (stereo unspecified) | 20.6µM* | ? | ? | -26.6%
Cc1ccc(NCc2nc3ccccc3n2CCOc2ccccc2)cc1 | 16.4µM*! | 7.8% | 23.1µM*! | 6.2%
Nc1nc2ccccc2cc1C(=O)NCc1cccs1 | i | -11.0% | 16.4µM* | -25.8%
CCOc1cc(CNC(=O)C2CCN(c3nc4ccccc4[nH]3)CC2)cc(OCC)c1OCC | i | / | i | /
CCN1CCN(Cc2coc3ccc(C)cc3c2=O)CC1 | i | -5.4% | i | -11.5%
COCCc1nn2c(=O)cc(COC(=O)c3ccc(C(C)(C)C)cc3)nc2s1 | i | / | i | /
CCN(Cc1ccc(Cl)s1)C(=O)c1cccc(OCc2c(C)noc2C)c1 | ? | -9.2% | 5.8µM* | -4.0%
COc1ccc(CNC(=O)Cn2cnc3c(NCc4ccccc4)ncnc32)cc1 | 10.3µM* | 14.6µM* | i | 16.4µM*
C=CCNc1ncnc2c1ncn2C1OC(CO)C(O)C1O (stereo unspecified) | i | 9.2µM* | i | 18.4µM*
O=C1NC(c2cccs2)Nc2ccccc21 (stereo unspecified) | i | -0.1% | i | 0.3%
CC(C)c1ccc(S(=O)(=O)c2cnc(SCC(=O)Nc3cccc(C(F)(F)F)c3)nc2N)cc1 | i | / | i | /
COc1ccc([C@H]2C[C@H](O)[C@@H](n3cc(C4CC4)nn3)CN2CC2CCCCC2)cc1 | i | 4.7% | ? | -2.8%
CC(=O)Nc1ccc(S(=O)(=O)NCCc2ccc(S(N)(=O)=O)cc2)cc1 | i | 14.2% | i | 2.3%
Fc1ccccc1COc1ccc2ccccc2c1CNc1nn[nH]n1 | ? | 13µM* | i | 16.4µM*
Nc1nc2c(nc(N3CCOCC3)n2COCCO)c(=O)[nH]1 | i | / | ? | /
CC(C)(C)c1ccc(CN2N=Nc3ccccc3S2(=O)=O)cc1 | 11.6µM* | ? | 8.2µM* | ?
COP(=O)(OC)c1nc(-c2cccc3ccccc23)oc1N1CCOCC1 | i | -7.2% | i | -12.6%
CN(Cc1cccs1)C(=O)COc1cccc2c1OC(C)(C)C2 | i | 5.1% | 18.4µM* | 12.1%
CCOC(=O)c1sc(NC(=O)c2ccc(S(=O)(=O)N(CC)CC)cc2)nc1C | i | 3.5% | i | 0.4%
Cc1cc(C)cc(NC2=C(c3ccccc3)C(=O)c3ccccc32)c1 | i | / | ? | /
CC1(C(=O)Nc2ccc3c(c2)OCCO3)CCN1Cc1csc2ccccc12 (stereo unspecified) | i | -22.8% | i | ?
Cc1cccc2nc(-c3cccc(NS(=O)(=O)c4ccccc4)c3)cn12 | i | / | i | /
SMILES | KB-3-1 cytotox | HT1080NT lethal | KB-V1 cytotox | HT1080 IDH1KD tx
Cc1cc(C(=O)CSc2n[nH]c(N)n2)c(C)n1-c1ccc(F)cc1 | ? | ? | 16.4µM* | -24.7%
CN(C)S(=O)(=O)N1CCCC(C(=O)c2ccc(-c3ccccc3)c(F)c2)C1 (stereo unspecified) | ? | -9.5% | ? | ?
COc1ccccc1N1CCN(S(=O)(=O)c2ccc(-c3cnc(C4CC4)o3)cc2)CC1 | ? | 0.0% | ? | -9.7%
O=C(CCCn1c(=S)[nH]c2cc3c(cc2c1=O)OCO3)N1CCN(c2ccccc2)CC1 | i | 4.6% | i | 0.6%
O=C(CSc1nncn1-c1ccccc1F)NC1CCCCC1 | i | -1.9% | 20.6µM* | 2.8%
CC(C)C[C@H]1CNC(=S)N1CC1CCCN1C[C@H](Cc1ccc(O)cc1)N1C[C@H](Cc2ccccc2)N(CC2CCCCCC2)C1=S (stereo partly specified) | i | 0.0% | ? | -6.6%
